Source: PubChem BioAssay (National Center for Advancing Translational Sciences (NCATS))
RECQ1 inh-1: qHTS Assay for Inhibitors of RecQ-Like Dna Helicase 1 (RECQ1); RECQ1 DNA unwinding, red fluorescence kinetic read; 240,000 compounds, 0.54% hits; Potency, µM (titrated, usually from 57.3 µM), for inactives: top-dose activity, negative = inhibition, most hits filed as inhibitors; ATP-dependent DNA helicase Q1 (Homo sapiens), P46063;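 note: plate controls were vehicle for no effect and no enzyme for full effect; nearly all actives have a fitted effect of over 30% in size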
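RECQ1T1 50 nM; forked duplex (20 bp + 30-nt ss tails) 200 nM, ATP 2 mM final; pH 8.0, 2 mM MgCl2, 2.5 ug/ml poly(dI-dC); 15 min compound preincubation; discontinuous kinetic read over 2 h at RT.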
APEX1 inh: qHTS Assay for Inhibitors of the Human Apurinic/apyrimidinic Endonuclease 1 (APE1) | 350,000 compounds, 0.35% hits | recombinant APE1, TAMRA/BHQ-2 abasic DNA cleavage fluorescence | Potency, µM (doses to about 65.8 µM), inactives show at the top dose activity change, negative = inhibition, most hits filed as inhibitors | AID 2517, 2012;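 note: plate controls were vehicle for no effect and reference inhibitor for full effect; nearly all actives have a fitted effect of over 55% in size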
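Endonuclease cleavage of a quenched abasic-site DNA duplex (50 nM) by APE1 (0.75 nM) was tracked by TAMRA dequenching. Compounds were preincubated with enzyme 15 min at room temperature; data normalized to buffer-only and DMSO wells plus NSC13755 control.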
BLM helicase inh: qHTS Assay for Inhibitors of Bloom's syndrome helicase (BLM); 350,000 compounds, 0.2% hits; Potency, µM (top dose mostly 56.1 µM), for the others: at the highest dose activity change, negative = inhibition, usual class: inhibitors; recombinant BLM DNA unwinding, fluorescence dequenching;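 note: plate controls were vehicle for no effect and no enzyme for full effect; nearly all actives have a fitted effect of over 35% in size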
L3MBTL1 block: qHTS Assay for the Inhibitors of L3MBTL1. AID 485360, 2010. Potency, µM (titrated, usually from 57.1 µM), for the others: at the highest dose activity, negative = inhibition, actives largely listed as inhibitors. AlphaScreen L3MBTL1–H3K9me1 peptide binding. Lethal(3)malignant brain tumor-like protein 1 (Homo sapiens), Q9Y468. 230,000 compounds, 0.66% hits; note: nearly all actives have a fitted effect of over 60% in size
Target sequence (Q9Y468 whole entry, looked up): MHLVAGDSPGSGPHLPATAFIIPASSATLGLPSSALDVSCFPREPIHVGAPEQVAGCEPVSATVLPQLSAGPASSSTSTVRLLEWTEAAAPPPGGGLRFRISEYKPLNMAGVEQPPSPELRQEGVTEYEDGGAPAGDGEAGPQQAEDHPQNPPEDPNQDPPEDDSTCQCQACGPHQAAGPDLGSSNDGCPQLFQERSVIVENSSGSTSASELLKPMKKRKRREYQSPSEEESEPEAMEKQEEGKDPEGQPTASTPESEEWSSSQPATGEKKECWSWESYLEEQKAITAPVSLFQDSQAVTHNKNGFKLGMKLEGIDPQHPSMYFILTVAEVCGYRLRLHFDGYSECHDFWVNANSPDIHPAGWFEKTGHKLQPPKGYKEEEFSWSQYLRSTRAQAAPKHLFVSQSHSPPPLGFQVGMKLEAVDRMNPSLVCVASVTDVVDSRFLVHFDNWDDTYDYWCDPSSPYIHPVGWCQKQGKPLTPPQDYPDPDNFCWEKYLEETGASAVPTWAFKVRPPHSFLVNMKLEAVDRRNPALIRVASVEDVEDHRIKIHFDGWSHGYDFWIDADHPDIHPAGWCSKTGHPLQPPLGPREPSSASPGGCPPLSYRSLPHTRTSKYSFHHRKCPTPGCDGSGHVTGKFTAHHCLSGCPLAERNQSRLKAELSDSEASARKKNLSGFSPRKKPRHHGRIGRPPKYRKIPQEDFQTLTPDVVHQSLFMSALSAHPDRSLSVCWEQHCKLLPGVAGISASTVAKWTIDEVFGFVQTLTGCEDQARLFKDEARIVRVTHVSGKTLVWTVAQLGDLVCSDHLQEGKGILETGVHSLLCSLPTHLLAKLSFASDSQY
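Displacement of a biotinylated histone H3(1-15) peptide monomethylated at Lys9 (75 nM) from L3MBTL1 (50 nM) was measured by AlphaScreen after a 30 min room-temperature compound incubation; cefsulodin titration served as intraplate control.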
RECQ1 inh conf: Confirmation qHTS Assay for Inhibitors of RecQ-Like Dna Helicase 1 (RECQ1); shares compounds with RECQ1 inh-1; RECQ1 helicase DNA unwinding, fluorescence; Potency, µM (series often up to 229 µM), for the others: top-dose activity change, negative = inhibition, hits mostly inhibitors; 610 compounds, 28% hits; AID 2708, 2010; note: nearly all actives have a fitted effect of over 45% in size
ADP FP counter: Counterscreen for RECQ1 Inhibitors: ADP Fluorescence Polarization Displacement Assay | Potency, µM (top dose mostly 228 µM), for inactives: at the top dose activity change, negative = inhibition, actives largely listed as inhibitors | ADP fluorescence polarization displacement counterscreen | shares compounds with RECQ1 inh-1 | 530 compounds, 27% hits; note: nearly all actives have a fitted effect of over 45% in size
RECQ1 inh-2: Confirmation qHTS Assay for Inhibitors of RecQ-Like Dna Helicase 1 (RECQ1) - Round 2 Cherry Picks; recombinant RECQ1 DNA unwinding, red fluorescence; Potency, µM (series often up to 119 µM), for inactives: top-dose activity, negative = inhibition, actives largely listed as inhibitors; 1,100 compounds, 15% hits; shares compounds with RECQ1 inh-1; AID 504841, 2011; note: nearly all actives have a fitted effect of over 50% in size
* hit, by the source's call; i = inactive; u = inconclusive; x = no result shown; [ ] = remark or other dose. Most compounds without a hit are left out; they make up all but 0.78% or so of the library. Calls come from the whole dose curve; as a rule, active = well fitted curve in the direction sought with a large enough effect; inconclusive = small, poorly fitted or top-dose-only effect, or another doubt; inactive = no such curve, though single readings can be large; an effect the other way counts as inactive or inconclusive. Unless noted, % is set by controls: 0 for no effect and ±100 for the full control effect; potency is the fitted concentration of half-maximal effect.

SMILES	RECQ1 inh-1	APEX1 inh	BLM helicase inh	L3MBTL1 block	RECQ1 inh conf	others
Cc1ccc(S(=O)(=O)NNC(=O)Nc2ccc(Cl)cc2)cc1	22µM*	1%	-11%	2%	x	RECQ1 inh-2=-18%
COc1ccc(-c2c(O)c3cc(O)cc(O)c3oc2=O)cc1	-7%	-9%	-11%	x	x
COCCn1c(SCCCC(=O)c2ccc(Br)cc2)nnc1-c1ccncc1	-1%	-1%	0%	x	x
COc1ccccc1-c1nnc(SC(C(=O)c2c[nH]c3ccccc23)c2ccccc2)n1C (configuration not stated)	-14%	-6%	-9%	-11%	x
Fc1cc(Br)ccc1Nc1c2c(nc3nc(-c4cccs4)nn13)CCCC2	x	x	-1%	x	x
COc1ccc(Br)cc1/C=N/N1C(=O)CSC1=S	x	-7%	-3%	x	x
C#CCOc1c(Br)cc(C2C(C(=O)OC)=C(C)NC3=C2C(=O)c2ccccc23)cc1OCC (configuration not stated)	x	x	-11%	x	x
Cc1ccc(C2=NC(=O)/C(=C/c3cc(O)c(O)c(Br)c3)S2)cc1	3.5µM*	2µM*	3.5µM*	x	22µM*	RECQ1 inh-2=6.3µM*
CC(=O)c1sc2nc(-c3ccco3)ccc2c1N	3.5µM*	3.2µM*	u	-22%	x	RECQ1 inh-2=-21%
COCCCn1c(=O)/c(=C\c2ccccc2OC(C)C)s/c1=C(/C#N)C(=O)Nc1ccc(C(=O)O)cc1	u	-2%	-8%	-9%	x	RECQ1 inh-2=u
O=C(Nc1cc(S(=O)(=O)N2CCOCC2)ccc1Cl)c1ccc(=O)[nH]c1	x	-8%	x	-3%	x
CCCOCc1cc(CN2CCN(c3cccc(Cl)c3)CC2)c(O)c2ncccc12	x	x	-7%	x	x
O=c1cc(-c2ccc(O)cc2)oc2cc(O[C@H]3OC(CO)C(O)C(O)C3O)cc(O)c12 (some centres not stated)	0%	-7%	5%	x	x
Cc1cccc(N=C2NC(=O)/C(=C/C=C/c3ccco3)S2)c1	35µM*	u	u	u	x	RECQ1 inh-2=u
Nc1ncnc2c1ncn2[C@@H]1O[C@H](C(=O)NC2CC2)[C@H](O)[C@H]1O	-12%	22%	x	x	x
O=C(CSC(=S)N1CCCC1)c1cc(Br)cc(Br)c1O	32µM*	2%	-11%	x	x	RECQ1 inh-2=50µM*
Cc1cc(/C=C2\SC(=S)NC2=O)c(C)n1C	0.32µM*	-4%	-18%	-8%	45µM*	ADP FP counter=10µM*
O=[N+]([O-])c1cccc(-c2nnc3cccc(Cl)n23)c1	x	58%	-3%	x	x
c1ccc2c(c1)CCN(C1=Nc3cccc4cccc1c34)C2	13µM*	u	4%	u	11%[114 µM]	RECQ1 inh-2=-6%
O=C(N/N=C/c1cccnc1)c1cccc(NC(=O)c2cccc(Br)c2)c1	x	-6%[12.4 µM]	-4%	x	x
COc1ccc(N=C2NC(=O)/C(=C\C=C\c3ccco3)S2)cc1	u	u	18µM*	32µM*	x	RECQ1 inh-2=u
Cc1ccc(S(=O)(=O)N[C@H]2COC(=O)CC=C[C@@H](C)[C@H]3C=C[C@H](O)[C@@H](COC(=O)CC=C[C@H]2C)O3)cc1	14%[11.5 µM]	15%[12.4 µM]	2%[12.4 µM]	x	x
O=C(c1ccccc1)N1CCN(Cc2ccccc2Br)CC1	0%	-4%	0%	-2%	x
CCc1cccc(NC(=O)Cn2c(=O)n(CCc3ccc(OC)c(OC)c3)c(=O)c3ccccc32)c1	x	x	1%	x	x
CCC(=O)CC(NC(=O)OC)c1ccc(F)cc1 (configuration not stated)	17%[11.5 µM]	u	-1%[12.4 µM]	x	x
SMILES	RECQ1 inh-1	APEX1 inh	BLM helicase inh	L3MBTL1 block	RECQ1 inh conf	others
CN=c1scc(-c2cccs2)n1/N=C/c1ccccc1O	-7%	3%	-1%	-25%	x
c1cc2c3c(cccc3c1)C(N1CCCCCC1)=N2	6%	-5%	54%	-3%	x
COc1ccc(OC)c(-c2csc(NC(=O)Cn3[nH]c(=O)c4ccccc4c3=O)n2)c1	28µM*	-4%	-11%	-8%	x	RECQ1 inh-2=u
O=C(Nc1nc(-c2ccccn2)cs1)Nc1ccc(F)cc1F	x	24%	-8%	x	x
CNc1ccc(Br)cc(C(=O)/C=C/c2cccc(OC)c2)c1=O	28µM*	u	-29%	u	x	RECQ1 inh-2=u
CCCn1c(/N=C/c2ccccc2O)nc2ccccc21	i	10%	1%	0%	x
O=c1ccc2c(OCCCCOc3ccccc3)c3ccoc3cc2o1	-19%	-11%	-2%	x	x
COc1ccc(CN2C(=O)c3ccccc3C2C(=O)NC2CCCC(C)C2C)c(OC)c1 (configuration not stated)	3.2µM*	1%	-9%	x	-6%[114 µM]	ADP FP counter=19%[91.9 µM];RECQ1 inh-2=-10%
CCN1C(=O)C(CC(=O)Nc2ccc(OC)cc2)N(CCc2ccccc2)C1=S (configuration not stated)	-5%	4%	-12%	-3%	x
Cc1cccc(N2CCN(CC(O)COc3ccc(Cl)cc3)CC2)c1 (configuration not stated)	i	-2%	-2%	x	x
CCOC(=O)C1=C(O)/C(=C/c2cc(OC)c(O)c(OC)c2)SC1=Nc1ccc(OC)cc1	14µM*	u	-6%	-6%	x	RECQ1 inh-2=u
CN1/C(=C\C(=O)COC(=O)c2ccc(O)c(O)c2)C(C)(C)c2ccccc21	25µM*	8%	-27%	-27%	x	RECQ1 inh-2=40µM*
Oc1ccc(COc2cccc3ccccc23)c2cccnc12	x	-1%	x	-3%	x
NC(=O)COC(=O)c1ccc(Cl)c(S(=O)(=O)N2CCCCCC2)c1	-17%	-2%	-2%	x	x
CN1/C(=C\C(=O)COC(=O)CNC(=O)c2ccc3ccccc3c2)C(C)(C)c2ccccc21	35µM*	6%	-7%	-14%	x	RECQ1 inh-2=56µM*
O=C(N=c1ccn(-c2nc3ccccc3nc2NS(=O)(=O)c2ccc(Cl)cc2)cc1)c1cccs1	u	-9%	-10%	x	x	RECQ1 inh-2=-23%
